# From PubChem BioAssay (Tox21)
# Results filed as inconclusive are left out. The source made the active and inactive calls. Calls come from the whole dose curve.
# Biological target: Muscarinic acetylcholine receptor M1 (Homo sapiens) (UniProt P11229)
# Experiment: Cholinergic receptor muscarinic 1 (CHRM1) small molecule antagonists, cell-based qHTS assay (AID 1963588); note: nearly all actives have a fitted effect of over 40% in size
# Conditions: CHRM1-CHO antagonist mode, calcium flux fluorescence; series mostly up to 61.5 µM; activity, negative = inhibition: at the top concentration
# Description: National Center for Advancing Translational Sciences [NCATS]
# Division of Preclinical Innovation [DPI]
# U.S. Environmental Protection Agency [EPA]
# National Institutes of Environmental Health Sciences [NIEHS]
# National Toxicology Program [NTP]
# U.S. Food and Drug Administration [FDA]
# The CHRM1 is a muscarinic receptor. This receptor plays a crucial role in learning and memory processes and has long been identified as a promising therapeutic target for the improvement of cognitive decline in Alzheimer's disease (AD). The CHRM1-CHO cell line stably expressing human muscarinic acetylcholine receptor M1 (CHRM1) can be used for screening agonists and antagonists of interactions between CHRM1 and its ligands. The CHRM1-CHO Calcium Flux Assay is a homogeneous fluorescence-based assay for detecting the intracellular calcium level using FDSS kinetic plate reader system.
# Tox21 Assay Protocol Summary:
# CHRM1-CHO cells were dispensed at 1000 cells/3uL/well in 1536-well black-clear bottom plates using a Multidrop Dispenser. After the assay plates were incubated at a 37 C/5% CO2 incubator for 18 h, 3 uL of Dye Loading Buffer was transferred to the assay plate by a Flying Reagent Dispenser. The assay plates were incubated at 37 C for 1h. For antagonist mode, 23 nL of compounds dissolved in DMSO, positive controls or DMSO only was transferred to the assay plate by a pin tool. After 5 min incubation at room temperature, 1.5 uL of acetylcholine at 50nM was added to each well. The fluorescence intensity in the plates was measured using FDSS 7000EX kinetic plate reader for 3 min at 1 sec intervals. Each test compound was measured at 15 concentrations in three independent runs.
# % is set by controls: 0 for no effect and ±100 for the full control effect; potency is the fitted concentration of half-maximal effect.
# Chain of Muscarinic acetylcholine receptor M1 (Homo sapiens) (P11229 whole entry, looked up): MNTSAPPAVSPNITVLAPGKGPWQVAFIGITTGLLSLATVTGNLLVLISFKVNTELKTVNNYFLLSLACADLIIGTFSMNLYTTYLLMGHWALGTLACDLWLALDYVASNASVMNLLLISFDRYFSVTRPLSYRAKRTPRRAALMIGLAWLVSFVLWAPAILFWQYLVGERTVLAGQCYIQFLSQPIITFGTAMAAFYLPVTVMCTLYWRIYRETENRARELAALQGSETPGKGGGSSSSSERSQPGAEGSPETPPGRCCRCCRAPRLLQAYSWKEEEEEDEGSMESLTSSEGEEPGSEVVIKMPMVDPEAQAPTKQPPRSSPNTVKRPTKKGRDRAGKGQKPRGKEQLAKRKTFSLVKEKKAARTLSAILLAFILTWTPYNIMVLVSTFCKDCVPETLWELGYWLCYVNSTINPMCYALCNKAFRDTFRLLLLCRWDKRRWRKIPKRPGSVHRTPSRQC
SMILES,"activity, negative = inhibition",Potency
O=C(O)CCCCCCCCCCCBr,-4.88% (inactive),–
O=C(O)c1ccc2cc(C(=O)O)ccc2c1,-1.31% (inactive),–
NC(=O)c1ccccc1C(N)=O,10.7% (inactive),–
CN1CCN(CCC(=O)N2c3ccccc3Sc3ccc(C(F)(F)F)cc32)CC1,–,0.146 µM (active)
CN1[C@@H]2CC(OC(=O)[C@H](CO)c3ccccc3)C[C@H]1[C@@H]1O[C@@H]12 (stereo not given in full),–,inactive
Cc1cc2c(cc1CC(=O)c1sccc1S(=O)(=O)Nc1onc(C)c1Cl)OCO2,10.5% [at 28.3 µM] (inactive),–
CCCCCCCOC(=O)CCC,11% (inactive),–
OC[C@H]1O[C@@H](n2cnc3c(=S)nc[nH]c32)[C@H](O)[C@@H]1O,22.7% [at 28.3 µM] (inactive),–
Cc1ccc(C(C)C)cc2c(C)ccc1-2,0.478% [at 28.3 µM] (inactive),–
O=C1CC[C@@H](C(=O)O)N1,-19.4% [at 28.3 µM] (inactive),–
O=C(c1ccc(O)cc1)c1ccc(O)c(O)c1O,7.53% (inactive),–
OCC(O)CO,–,inactive
COC(=O)CSc1cc(N=c2sc(=O)n3n2CCCC3)c(F)cc1Cl,-14.3% (inactive),–
Nc1cccnc1N,10.6% (inactive),–
C/C=C(\C)C(C)=O,-26.5% (inactive),–
CCCCCCOc1ccccc1C(N)=O,1.36% [at 28.3 µM] (inactive),–
O=C1c2c(O)ccc([N+](=O)[O-])c2C(=O)c2c([N+](=O)[O-])ccc(O)c21,-19% (inactive),–
COc1cccc2sc(N)nc12,-14% (inactive),–
C=CCCCCCCCCOC(C)=O,2.89% (inactive),–
N=C(N)N1CCc2ccccc2C1,-1.92% [at 5.58 µM] (inactive),–

SMILES,"activity, negative = inhibition",Potency
C=Cc1ccc(O)c(OC)c1,2.02% (inactive),–
O=C(O)CN1C(=O)c2cccc3cccc(c23)C1=O,-3.52% [at 28.3 µM] (inactive),–
CSc1ccc(C=O)cc1,5.06% (inactive),–
CCc1cc(Cc2cc(CC)c(N)c(CC)c2)cc(CC)c1N,-23.2% (inactive),–
NNC(=O)CP(=O)(c1ccccc1)c1ccccc1,3.61% [at 28.3 µM] (inactive),–
Cc1cc(-c2ccc(N=Nc3cc(S(=O)(=O)O)c4ccccc4c3N)c(C)c2)ccc1N=Nc1cc(S(=O)(=O)O)c2ccccc2c1N,–,7.52 µM (active)
COc1ccc(OC)c(Cl)c1,3.38% (inactive),–
C[C@@H](O)[C@H]1C(=O)N2C(C(=O)O)=C(S[C@@H]3CN[C@H](CNS(N)(=O)=O)C3)[C@H](C)[C@H]12,15.5% [at 28.3 µM] (inactive),–
O=C1c2ccccc2C(=O)c2c1ccc(O)c2O,-12.9% [at 28.3 µM] (inactive),–
CC(C)(Cc1c[nH]c2ccccc12)NCC(O)COc1ccccc1C#N (stereo not given),-29.9% [at 28.3 µM] (inactive),–
O=C(Nc1ncc([N+](=O)[O-])s1)c1cccs1,8.55% [at 28.3 µM] (inactive),–
CCc1cc2cc(OC)c(OC)cc2c(Cc2ccccc2)n1,4.03% [at 28.3 µM] (inactive),–
C=CCOc1ccccc1OCC(O)CNC(C)C (stereo not given),6.69% [at 28.3 µM] (inactive),–
C=Cc1c(C)c2cc3[nH]c(cc4nc(cc5nc(cc1[nH]2)C(C)=C5CCC(=O)O)C(CCC(=O)O)=C4C)c(C)c3C=C,3.09% [at 28.3 µM] (inactive),–
C=CC[N+]1([C@H]2C[C@H]3[C@@H]4CC[C@H]5C[C@H](OC(C)=O)[C@@H](N6CCCCC6)C[C@]5(C)[C@H]4CC[C@]3(C)[C@H]2OC(=O)CC)CCCCC1,-21.6% [at 28.3 µM] (inactive),–
CC(C)c1ccc2c(c1)CC[C@H]1[C@](C)(CN)CCC[C@]21C,-16.6% (inactive),–
CC(C)COC(=O)CCCCC(=O)OCC(C)C,10.8% (inactive),–
CC(CC=O)CCCC(C)(C)O (stereo not given),4.2% (inactive),–
CC(C)(C)c1cc(/C=C2\SC(=N)NC2=O)cc(C(C)(C)C)c1O,-24.4% (inactive),–
C=CC(=C)CCCC(C)(C)OC(C)=O,10.8% (inactive),–
